We go through 30 sequences from PubChem BioAssay AID1508600 (Functional Genomics Laboratory (NCATS/FGL), 2020).

The campaign covered roughly 53,000 sequences. About 3,700 (7%) were called active.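 The calls were made as follows: active = gene knockdowns whose robust z-score for IL-1 alpha signal is at least 2 or at most -2, so actives lie on both sides; inactive = the rest.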 Shown is part of a subset that was picked to be rich in actives.

This assay in a line: Components of the Cytosolic LPS Sensing Pathway: Gene Identification via Genome-wide siRNA Screen.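 Also: robust z of the log signal after scaling to non-targeting control siRNA wells of the plate.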 Particulars: RAW264.7 macrophages, IL-1a HTRF, actives lie on both sides, screened at 100 nM (by protocol), cells primed 5 h with Pam3CSK4 first. The essentials: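 Using IL-1a HTRF as read-out, the screen measured release from RAW264.7 cells after 48h siRNA knockdown (100 nM), 5 h Pam3CSK4 priming and 24 h cytosolic LipidA. Values were expressed relative to negative-control wells as robust z-scores.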
A general note: In TR-FRET formats the signal depends on donor and acceptor labels being close together.
For the sequence GGAUAACCCUAAGUUUAUGTT against Clu, the z-score is 0.753 (inactive).
As for GGCCAUACGGACCAUGUAUTT against Slc25a19, the z-score was -1.25 (inactive).
As for CCUCAGAACAAAUGAAAAUTT against Nlk, the z-score is -0.62 (inactive).
Under GGUUAUCCAGAGAGUGCAUTT against Arl4d stands 1.01 (inactive); under CCCAUUGGAACUGCUGUAATT against Metrnl, 0.932 (inactive); under GGAUUCGGACUUCAUAAUCTT against Dpp10, 0.256 (inactive).
Under GGUUCUUUUUACUCAGUGGTT against Ankhd1 stands -2.53 (active).
The figure for GGAUUUUCUCUAUGCAGGCTT against Dcaf15 is 0.0862 (inactive); for GGUCAGCAUUAUCAAGCCUTT against Hsd11b2 it is 0.159 (inactive); for CCAGCAAAAUCACUUAAUATT against Emb it is -0.648 (inactive).
In the case of “GGUACAUGUAUUGUUUCACTT against Cyp2c38”, the z-score was 2.76 (active).
On to GGAAACAGGAAACAAUCUATT against Ccdc69, for which the z-score is 0.609 (inactive).
The figure for GGACCUGCCAAAAGUUGUGTT against Uqcrc1 is -1.16 (inactive); for GGUCCUCUGGUUCAACAUUTT against Olfr638 it is -0.405 (inactive); for GGUCUAUGAAGAGAAGACUTT against Mtres1 it is 0.8 (inactive).
The figure for GCCAGGAAUAGUGAUUAUUTT against Atp11c is -1.19 (inactive).
Under AGUGAAGAAAUGUUUGACATT against Raet1b stands -1.08 (inactive).
With “GCAAUGAGUGCUAGUUUUUTT against Cdc42”, the z-score was 2.6 (active).
The figure for GGUAAUGUACCUAAUAUUGTT against Cnn1 is 0.307 (inactive).
The figure for CCCUGCUAAAAUCGACCUGTT against Plekha8 is -0.912 (inactive); for GUCCUGGAAGAAAUGAGAATT against Ifna4 it is 0.781 (inactive); for GGGACCAGAACAAAUACAATT against Klc3 it is 4.06 (active).
The figure for GGUAACUUUGAACUGAUCCTT against 1700030J22Rik is -1.17 (inactive).
As to GCCAACAAUAUAAUUCAAGTT against Abca5, the z-score is 1.64 (inactive).
In the case of GGCCUUCCGCAUUUUAUCATT against Zfp729a, the z-score is 2.43 (active).
Under CCUUUUUCGAAAAAUCAGGTT against Lyst stands -0.39 (inactive).
Under GCUCUUACAUAGAACUUUGTT against Tpbg stands -0.218 (inactive); under GGGCUCUGAAUUGAAGAAATT against Ralgps2, -0.163 (inactive).
Under GGAGUGUAGUAAAUGUACCTT against Ppp1r13b stands 3.97 (active); under GGCACUUUGUGGCAAAUCUTT against Pcdhb1, 0.742 (inactive).
